High-throughput results from PubChem.
Most compounds without a hit are left out; they make up all but 14% or so of the library.
USP28 block: inhibitors of human USP28 deubiquitinase; actives 3% (n = 47,000); purified USP28, Ub-rhodamine cleavage fluorescence, 30 min; inhibition, % at 25 µM; AID 1645857, 2021
USP17 block: inhibitors of human USP17 deubiquitinase. inhibition, % at 50 µM. purified USP17, Ub-rhodamine cleavage fluorescence, 3 h. actives 6.5% (n = 47,000). Ubiquitin carboxyl-terminal hydrolase 17-like protein 5 (Homo sapiens), A8MUK1
USP30 inh: inhibitors of human USP30 deubiquitinase; actives 5.3% (n = 47,000); inhibition, % at 25 µM; purified USP30, Ub-rhodamine cleavage fluorescence; Ubiquitin carboxyl-terminal hydrolase 30 (Homo sapiens), Q70CQ3; AID 1645860, 2021
Target sequence (Q70CQ3 whole entry, looked up): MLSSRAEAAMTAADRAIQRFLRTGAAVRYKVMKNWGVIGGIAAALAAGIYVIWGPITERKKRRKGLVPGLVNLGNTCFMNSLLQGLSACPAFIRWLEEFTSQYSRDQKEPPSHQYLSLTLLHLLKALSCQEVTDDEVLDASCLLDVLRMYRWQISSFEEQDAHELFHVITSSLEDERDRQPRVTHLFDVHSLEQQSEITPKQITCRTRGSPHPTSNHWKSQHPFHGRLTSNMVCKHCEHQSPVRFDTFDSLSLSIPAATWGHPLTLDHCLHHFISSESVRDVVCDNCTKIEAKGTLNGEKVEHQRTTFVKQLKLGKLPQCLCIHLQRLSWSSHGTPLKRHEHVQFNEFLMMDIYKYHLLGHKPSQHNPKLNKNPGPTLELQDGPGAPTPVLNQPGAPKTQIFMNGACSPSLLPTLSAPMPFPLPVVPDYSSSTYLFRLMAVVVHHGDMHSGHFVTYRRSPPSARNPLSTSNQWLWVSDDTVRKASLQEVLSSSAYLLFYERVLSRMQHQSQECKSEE
USP10 inh: inhibitors of human USP10 deubiquitinase; inhibition, % at 20 µM; Ubiquitin carboxyl-terminal hydrolase 10 (Homo sapiens), Q14694; purified USP10, Ub-rhodamine fluorescence, 60 min; actives 1.1% (n = 47,000)
USP8 block: inhibitors of human USP8 deubiquitinase; actives 4.2% (n = 47,000); purified USP8, Ub-rhodamine cleavage fluorescence, 30 min; Ubiquitin carboxyl-terminal hydrolase 8 (Homo sapiens), P40818; AID 1645853, 2021; inhibition, % at 20 µM
An asterisk follows results filed as active; i = inactive; . = no result given. Cut-off read from the data, not from the text of the source: active = inhibition above about 30%; inactive = the rest.

SMILES	USP28 block	USP17 block	USP30 inh	USP10 inh	USP8 block
O=C(NCc1ccccc1Cl)c1ccc2cn[nH]c2c1	55.5*	-1.6	-0.1	-0.8	7.4
CCOc1ccc(NCc2nc3ccccc3n2Cc2ccccc2)cc1	11.5	15.7	3.1	2.4	41.7*
COc1cc(OC)cc(C(=O)Nc2cccc(N3CCCC3=O)c2)c1	28.7	4.5	-0.6	-0.4	-11.7
COc1ccc2c(c1)CCc1c-2n[nH]c1C(=O)N1CCN(C)CC1	-5.7	3.3	-6.1	0.0	-2.3
CC(=O)N1CCC(Cc2cc(Nc3ncccc3C)ncn2)CC1	4.4	2.3	13.9	0.1	-0.1
CCC(=O)Nc1nc2ccc(NC(=O)C3CC3)cc2s1	1.6	-0.5	-5.5	0.1	0.0
CCOC(=O)c1cc2c(ccn2C)n1CC(=O)N(Cc1ccccc1)c1ccc(F)cc1	-34.5	23.9	-218.3	-16.4	38.7*
O=C(NC1CCCC1)c1ccc2noc(-c3ccc(Cl)cc3)c2c1	-11.1	39.2*	-35.5	0.0	-0.6
CC1(C)OC(=O)[C@]2(C)C[C@@H](C(=O)Nc3cccc4cccnc34)[C@@]1(C)N2	0.6	-5.1	-0.8	-2.1	-4.3
CCc1ccc2[nH]c(=O)c(CN(CCc3ccc(OC)c(OC)c3)C(=O)Nc3ccccc3)cc2c1	22.9	44.2*	54.4*	11.4	3.0
c1ccc2c(c1)CCN(c1nc3cc4c(cc3s1)OCO4)C2	9.8	27.6	5.3	5.4	33.5*
CC(C)Nc1nc(-c2ccccc2)nnc1-c1ccccc1	14.1	17.0	30.9*	3.5	23.8
CN1C(=O)c2cc(NC(=O)c3ccccc3)ccc2Oc2ccccc21	41.3*	13.1	7.3	4.2	5.5
O=C(COc1ccccc1)Nc1cnc(-c2ccccc2)nc1	-11.2	43.7*	-22.6	-3.0	-1.4
O=C(CSc1cn(Cc2ccccc2Cl)c2ccccc12)N1CCOCC1	18.1	14.2	37.0*	2.4	-35.2
COc1c([C@H](CC(C)C)OC(C)=O)ccc2c1C(=O)OCc1cc(C)cc(O)c1O2	8.1	5.1	17.4	23.8	14.4
C=C(C)Cn1c(CNC(=O)Cc2ccccc2)nc2ccccc21	11.5	11.2	22.4	2.2	10.0
O=C(c1cnn2ccccc12)N1CCN(S(=O)(=O)/C=C/c2ccccc2)CC1	11.2	11.4	32.9*	2.4	5.2
CCN1C(SCc2ccccc2F)=NS(=O)(=O)c2ccccc21	74.2*	11.3	25.1	-13.6	12.5
COc1ccccc1NC(=O)CCc1nc(CSc2nc3ccccc3o2)no1	33.0*	-7.9	20.6	-0.1	-119.4
O=C(Cn1cnc(S(=O)(=O)N2CCCCC2)c1)Nc1ccc2c(c1)OCO2	-2.5	35.3*	-23.2	-0.2	59.2*
Cc1ccc(C2CC(=O)Nc3c2c(C)nn3-c2ccc3nnc(C)n3n2)cc1 (centres undefined)	20.7	4.2	34.8*	-0.4	3.7
Cc1ccc(-c2ccnc(-c3ccc(OCc4ccc([N+](=O)[O-])cc4)cc3)n2)cc1	0.3	2.6	15.5	-1.7	-21.4
O=C(c1noc2ccc(S(=O)(=O)Nc3ccccc3F)cc12)N1CCCCC1	-3.4	-1.1	4.5	5.4	-22.6
Cc1cccn2c(/C=C(\C#N)c3ccc(Cl)c(Cl)c3)c(-c3ccc(Cl)cc3)nc12	-1.4	-6.1	-16.0	1.3	-0.3
SMILES	USP28 block	USP17 block	USP30 inh	USP10 inh	USP8 block
O=C(Nc1cccc2cccnc12)c1nn(C2CCS(=O)(=O)C2)c2c1CCCC2 (centres undefined)	5.2	18.3	2.2	0.3	4.5
CCn1c(CNc2ccc(C)cc2)nnc1SCC(=O)Nc1ccccc1F	28.4	-8.0	15.9	0.9	1.2
CCOCC(=O)N1CC[C@](O)(c2ccccc2)[C@H](N2CCCC2)C1	-236.7	-158.6	i	-6.9	-135.6
Cc1cc(C)cc(NC(=O)CCn2ccc(=O)[nH]c2=O)c1	6.0	-1.3	-1.8	3.3	0.2
Cc1ccc(C)c(S(=O)(=O)N2CCN(c3ccc4nnc(-c5ccco5)n4n3)CC2)c1	45.9*	63.5*	41.0*	39.4*	76.1*
COc1ccccc1NC(=O)CN=C1NS(=O)(=O)C(c2ccc(F)cc2)=C1C	0.6	12.3	-2.6	1.0	6.5
CCOC(=O)c1cc2c(ccn2C)n1CC(=O)N(Cc1ccccc1)c1ccccc1	-36.4	29.3	-197.6	-10.5	55.3*
COc1cc2c(cc1OC)[C@H](C)N(CC1C(=O)O[C@@]34[C@H]1CC[C@@H](C)[C@@H]3CC[C@@]1(C)O[C@@H]41)CC2 (some centres undefined)	-4.6	-2.1	-63.9	-8.1	50.3*
CCOc1ccc(NC(=O)Cn2c(=O)n(CCCCCC(=O)NCc3ccc(F)cc3)c(=O)c3sccc32)cc1	21.4	42.9*	48.6*	50.7*	68.9*
CC(C)OC(=O)c1cc2c(ccn2C)n1CC(=O)N1CCCC1	-72.3	-54.7	-280.2	-6.0	-12.8
CC1=C(c2ccc(C)c(C)c2)S(=O)(=O)NC1=NCC(=O)Nc1ccc(F)cc1F	6.4	48.4*	3.1	5.6	9.3
COc1ccc(C(=O)CSc2nnc3n(Cc4ccc(C)cc4)c(=O)c4ccccc4n23)cc1OC	16.2	24.7	45.4*	3.5	5.3
O=C(c1cc(-c2ccccc2)nn1-c1ccccc1)N1CCN(C(=O)C2CCCO2)CC1 (centres undefined)	13.6	8.5	36.8*	-1.7	9.8
O=C(COc1cc([N+](=O)[O-])cc2cccnc12)NCCC1=CCCCC1	14.0	85.5*	37.0*	2.2	97.6*
Fc1cccc(CN2CCC([C@@H]3C[C@H](C(F)(F)F)n4ncnc4N3)CC2)c1	-14.7	-5.8	-6.7	-2.2	-0.7
Cc1cccc(C)c1NC(=O)CCc1nc(CSc2nc3ccccc3o2)no1	27.5	9.7	31.4*	3.0	-76.4
Cn1nc(-c2nc(-c3ccccc3)no2)c2c1CCN(C(=O)C1CC1)C2	12.3	42.5*	68.1*	-2.6	5.1
COc1cc(C)ccc1OCC(=O)Nc1ccc(Oc2ccccc2)cc1	18.5	8.9	27.8	12.3	10.1
CN1C[C@H]2CCN(C(=O)NCCc3c[nH]c4ccccc34)C[C@H]21	-14.2	-9.2	-2.3	-0.1	-0.4
CC(C)C[C@@H](NC(=O)Cn1c(=O)[nH]c2ccccc2c1=O)C(=O)O	-0.1	-3.0	13.3	1.8	-53.6
CCNC(=O)C1(Cc2cc(-c3ccccc3)no2)CCCN(C(=O)Cc2cccc(C)c2)C1 (centres undefined)	5.8	0.0	12.8	-1.1	4.6
N#Cc1sc2ccccc2c1OCc1ccc(F)cc1	4.5	1.6	6.7	10.7	0.0
CC(=O)c1cccc(S(=O)(=O)Nc2ccc(S(=O)(=O)Nc3nc(C)cc(C)n3)cc2)c1	0.0	-13.3	-56.6	4.5	-0.2
c1ccc(-c2nn(-c3ccccc3)c3nc4ccccc4nc23)cc1	-248.3	-54.6	i	-9.1	-181.3
